D3 antag: antagonists of human D3 dopamine receptor; D3R cells, DiscoveRx beta-arrestin luminescence, antagonist mode; active compounds read low; 360,000 tested, 2.5% active; AID 652054; max response, negative = inhibition, %; in the data active = max response below about -50%; inconclusive = no clear call, values can overlap the other calls
Target sequence (P35462 whole entry, looked up): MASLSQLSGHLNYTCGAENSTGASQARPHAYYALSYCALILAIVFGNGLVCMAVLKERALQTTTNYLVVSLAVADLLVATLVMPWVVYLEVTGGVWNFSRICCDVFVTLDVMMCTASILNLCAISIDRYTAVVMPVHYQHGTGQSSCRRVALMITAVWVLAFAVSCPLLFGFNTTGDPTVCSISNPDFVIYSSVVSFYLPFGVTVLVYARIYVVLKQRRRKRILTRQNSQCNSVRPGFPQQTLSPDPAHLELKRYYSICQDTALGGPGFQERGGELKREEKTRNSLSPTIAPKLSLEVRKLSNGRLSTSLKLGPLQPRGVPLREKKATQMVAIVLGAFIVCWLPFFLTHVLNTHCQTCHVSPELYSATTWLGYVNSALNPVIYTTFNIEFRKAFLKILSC
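Cells expressing the human receptor were seeded at 1500 cells/well, incubated overnight at 37 degrees C in 5% CO2, then exposed to library compounds with dopamine controls for 90 minutes at 37 degrees C before luminescent detection.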
DT40 TDP1 no CPT: qHTS for Inhibitors of human tyrosyl-DNA phosphodiesterase 1 (TDP1): qHTS in cells in absence of CPT; 420,000 tested, 15% active; AID 686978, 2013; DT40 Tdp1-/- hTDP1 cells, no CPT, ATP luminescence, 48 h; Potency, µM (series often up to 46.2 µM), hits mostly inhibitors; also: nearly all actives have a fitted effect of over 55% in size
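Camptothecin absent (DMSO only). Human TDP1-complemented DT40 knockout cells, 400 cells/well, 37 °C for minimum 48 hr; ATP measured via CellTiter-Glo, 30 min dark incubation, luminescence.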
DRD3 agonist: agonists of human D3 dopamine receptor. P35462. D3R DiscoveRx beta-arrestin cells, luminescence, 90 min. max activation, %. 410,000 tested, 0.58% active. AID 652048; in the data active = max activation above about 30%
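Agonist-mode cell screen: cells plated at 1500/well and incubated overnight at 37 °C, then exposed to library compounds for 90 min at 37 °C. Detection reagent was added for 30–60 min at room temperature, and luminescence was read.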
ClpP mod: qHTS Assay for Activators of ClpP. 340,000 tested, 1.9% active. Potency, µM (doses to about 57.5 µM). purified B. subtilis ClpP, FRET peptide cleavage, 20 min. ATP-dependent Clp protease proteolytic subunit (Bacillus subtilis (strain 168)), P80244; active = well fitted falling curve with a large enough effect; inconclusive = small, poorly fitted or top-dose-only effect; inactive = no such curve, though single readings can be large or run the other way; also: the source files actives as falling curves though it sought activators and does not explain the sign; nearly all actives have a fitted effect of over 65% in size
Target sequence (P80244 whole entry, looked up): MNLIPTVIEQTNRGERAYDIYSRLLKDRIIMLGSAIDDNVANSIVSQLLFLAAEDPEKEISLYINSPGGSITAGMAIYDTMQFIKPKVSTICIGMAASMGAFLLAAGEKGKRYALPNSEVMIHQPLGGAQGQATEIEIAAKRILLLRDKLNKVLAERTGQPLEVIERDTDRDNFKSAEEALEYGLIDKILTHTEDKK
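ClpP 10 microg/mL final, pH 8 Tris/KCl buffer with BSA, glycerol, Tween-20; compound pinned in; FRET-FV substrate; RT 20 min; Ex320/Em430; ΔFRET vs ADEP 5.8 microM, DMSO, no enzyme.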
TDP1 cell CPT: DT40-hTDP1 cell growth loss with CPT | chicken DT40 Tdp1-/-;hTDP1 cells + 20 nM CPT, ATP luminescence, 48 h | Potency, µM (titrated, usually from 46.2 µM), most hits filed as inhibitors | 420,000 tested, 12% active | AID 686979; also: nearly all actives have a fitted effect of over 55% in size
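Cell growth measured by CellTiter-Glo luminescence after a minimum 48 h, 37 C compound exposure with 20 nM CPT in Tdp1-knockout DT40 cells stably expressing hTDP1, seeded 400/well; qHTS titration format.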
IL1B secr inh: inflammasome signaling inhibition, IL-1 beta readout; THP-1 LPS/ATP IL-1B secretion, AlphaLISA, 16 h; active compounds read low; activity change, % at 57.5 µM; 360,000 tested, 4.7% active; in the data active = activity change below about -50%; inconclusive = mostly about -30% to -49%
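Secreted IL-1B measured by AlphaLISA bead assay after 16 h compound exposure of THP-1 cells; compounds (final up to 57.5 uM) added 1 h before LPS (250 ng/mL) and ATP (1.25 mM) stimulation; lower signal means less secretion.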
A number is an active result; i = inactive; ? = inconclusive; nt = no result shown. An excerpt weighted towards active compounds, which were near 21% of everything screened. Unless noted, calls follow the shape of the dose curve; as a rule, active = well fitted inhibition curve with a large enough effect; inconclusive = small, poorly fitted or top-dose-only effect; inactive = flat fitted curve, though single readings scatter.

SMILES	D3 antag	DT40 TDP1 no CPT	DRD3 agonist	ClpP mod	TDP1 cell CPT	IL1B secr inh
CC(C)OCc1c(C(=O)Nc2nccs2)oc2ccccc12	i	?	i	i	?	i
COc1ccc(S(=O)(=O)NNC(=O)C(=O)NNc2ccccn2)cc1	i	i	i	i	i	i
Cn1cc(-c2coc3c(C(=O)NCc4cccnc4)cccc23)cn1	i	23.1µM	i	i	?	i
COc1cccc(N2CCN(C(=O)Cn3cnc4onc(-c5ccc(F)cc5)c4c3=O)CC2)c1	nt	20.6µM	i	i	23.1µM	nt
CCOC(=O)c1cc(C)n(CC2CCC(C(=O)Nc3ccc(OC)cc3)CC2)c1C (stereo not drawn)	nt	21µM	30	i	15µM	nt
C#CCOc1nc(Nc2cccc([N+](=O)[O-])c2)nc(OCC#C)n1	i	20.6µM	i	nt	?	-65.6
O=C(NCCc1nnc2n1CCN(Cc1ccc(F)cc1)CC2)c1ccc(F)cc1	nt	i	nt	nt	i	nt
COc1ccc(-c2c[n+]3c(n2-c2ccccc2)SCC3)cc1	i	4.6µM	i	nt	8.2µM	i
CCOC(=O)N1CCC(NC(=O)c2ccc3c(c2)N(Cc2ccc(F)cc2)CCS3)CC1	i	23.1µM	i	i	23.1µM	i
CCOc1cc2[nH]c(=S)n(Cc3ccc(C)o3)c(=O)c2cc1OCC	i	i	i	i	29.1µM	i
O=C(CC1C(=O)NCCN1Cc1ccccc1C(F)(F)F)NC1CCCCCC1 (stereo not drawn)	i	i	i	i	i	i
CO/N=C/c1c(-c2ccc(Cl)cc2)nc2cc(C)ccn12	i	?	i	nt	?	-52.3
COc1ccc([C@H]2CC(=O)C=C(c3cc(C)ccc3OC)C2)cc1	-58.3	6.51µM	i	i	4.11µM	i
O=C(CCN1c2ccccc2Sc2ccccc21)Oc1ccccc1	?	i	i	i	i	i
O=C(/C=C/c1ccc(S(=O)(=O)N2CCOCC2)cc1)NC(=S)Nc1ccc(N2CCOCC2)cc1	i	?	i	i	i	-76.5
CCCC[C@@H]1CNC(=S)N1CC1CCCCC1	i	?	i	i	?	i
O=C1CN(C(=O)c2ccc(Br)o2)C(c2ccccc2)c2cc(Br)ccc2N1 (stereo not drawn)	i	20.6µM	i	i	16.4µM	?
O=C(C[C@@H]1C/C=C/CC[C@H](Cc2ccc(F)cc2)C(=O)OCCNC1=O)N[C@H](CO)Cc1ccccc1	i	11.6µM	i	i	20.6µM	i
CCCCn1c(=O)c2oc3ccccc3c2n(CC(=O)Nc2cc(C)ccc2C)c1=O	nt	11.6µM	i	i	11.6µM	nt
COc1ccc(CCNC(=O)CCCc2ccccc2)cc1OC	i	i	i	nt	i	i
Cc1cc(/C=C2\SC(N)=NC2=O)c(C)n1-c1ccccc1	i	?	i	i	?	i
Cc1ccc(NCc2cccn2-c2nnc(N3CCC(C(=O)NCc4ccc(F)cc4)CC3)s2)cc1	nt	18µM	i	i	?	nt
Cc1ccc(C)c(NC(=O)c2cc(-c3cccnc3)nc3ccccc23)c1	i	?	i	i	?	i
CCn1c(=O)c2cc(C(=O)N(C)c3cc(C)ccc3OC)sc2c2ccccc21	?	?	i	i	?	-84.5
O=C(CN1CCN(C(=O)CNC(=O)c2ccc3c(c2)OCO3)CC1)Nc1ccc(F)cc1	i	?	i	i	i	i
SMILES	D3 antag	DT40 TDP1 no CPT	DRD3 agonist	ClpP mod	TDP1 cell CPT	IL1B secr inh
CC(C)COc1ccc(C(=S)N2CCCC2)cc1	i	?	i	nt	?	i
O=C(c1cccc(Br)c1)N1CCCc2ccccc21	i	?	i	i	?	i
CN1C(=O)C(CC(=O)O)S/C1=N\N=C\c1ccc(O)cc1O (stereo not drawn)	i	i	i	i	i	i
Cc1nc2c(ccc3nc(NC(=O)C4CC4)sc32)s1	i	?	i	nt	?	?
COc1ccc(-c2nn(-c3ccccc3)cc2/C=N/NC(=O)c2cccc(S(=O)(=O)Nc3ccccc3OC)c2)cc1	i	i	i	18µM	i	i
CCOc1ccc(NC(=O)CN(C)C(=O)CCCn2c(=O)oc3ccccc32)cc1OCC	i	?	i	i	i	i
COc1ccccc1Cn1c(/C=C/c2ccccc2)nc2ccccc21	i	?	i	i	?	-80
CC(C)(C)NC(=O)C(c1ccncc1)n1c(=O)c(-c2cc3ccccc3[nH]2)nc2ccccc21 (stereo not drawn)	i	16µM	i	?	23µM	-123
CCN1CCN(CCCNC(=O)c2ccc(/C=C3/Sc4ccccc4N(Cc4ccccc4F)C3=O)cc2)CC1	i	15µM	i	i	16µM	?
COc1ccc(C)cc1-n1nnnc1SCn1nnc2ccccc2c1=O	i	16.4µM	i	i	16.4µM	i
CCCCCCCCCCCC[N+](C)(C)Cc1ccccc1	nt	1.7µM	i	nt	1.5µM	nt
O=C(CSc1ncnc2sc3c(c12)CCCC3)N1CCC(c2noc3ccc(F)cc23)CC1	i	10µM	i	i	11µM	i
COc1cc(C(=O)NCc2nnc(SCC(=O)N3CCc4ccccc43)o2)cc(OC)c1OC	i	i	i	i	i	i
Cc1ccc2cc(CCNC(=O)c3ccc4c(c3)OCO4)c(=O)[nH]c2c1C	i	14.6µM	i	i	20.6µM	i
CNC(=O)C(=O)Nc1nc(C23CC4CC(CC(C4)C2)C3)cs1	i	i	i	nt	i	i
CCC(=O)N1CCN(c2nc(C)nc3sc(C)c(C)c23)CC1	i	i	i	i	i	i
C/C(=N\NC(=O)c1nc2ccccn2c1C)c1cccc([N+](=O)[O-])c1	i	?	i	18µM	i	i
COc1cc(C2/C(=C(\O)c3ccc4c(c3)CC(C)O4)C(=O)C(=O)N2CCCn2ccnc2)cc(OC)c1OC (stereo not drawn)	i	i	i	nt	i	i
O=C(Nc1ccc2c(c1)OCO2)c1noc2c1CCCC2	i	i	i	nt	i	i
O=C(NCCCn1ccnc1)c1cc2c(ccc3ccccc32)o1	i	i	i	nt	i	i
COc1cccc(-c2cc(NC=O)c3ncc(-c4cccc(C(=O)NCCN(C)C)c4)n3c2)c1	i	?	i	i	?	i
CCOC(=O)c1c(C)sc(-c2c(-c3ccc4c(c3)OCCO4)[nH]c3c2c(=O)n(C)c(=O)n3C)c1O	nt	18µM	i	i	18µM	nt
COc1cc(OC)cc(C(=O)N2CCCc3ccccc32)c1	i	?	i	i	16µM	i
O=C(COc1ccccc1)Nc1nc2ccccc2[nH]1	i	16µM	i	i	?	i
CN(c1ccccc1)S(=O)(=O)c1cccc(NC(=O)Cn2cnc3c2c(=O)n(C)c(=O)n3C)c1	i	16µM	i	i	23µM	i

Screens (PubChem BioAssay)
